Screening results (PubChem)
FAK blocker – FAK kinase inhibitors, primary screen, biochemical. biochemical FAK kinase activity assay. AID 727, 2007. inhibition, %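 (tested at 7 µM)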. 97,000 compounds, 0.84% hits. Focal adhesion kinase 1 (Homo sapiens), Q05397; in the data active = inhibition above about 19%;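 note: 0% = DMSO and 100% = reference compound high control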
ERa SRC1 pot – enhancers of ERα–SRC-1 coactivator binding, primary screen, biochemical, TR-FRET, ERα LBD, low estradiol; TR-FRET ERalpha-LBD/SRC-Cy5 coactivator binding, 2 h; 100 = basal binding, no effect; coactivator binding (% of control), % at 25.6 µM; Estrogen receptor (Homo sapiens), P03372; 86,000 compounds, 1.3% hits; AID 639, 2007; in the data active = activity above about 200%;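 note: binding measured in presence of low estradiol as agonist stimulus; 0% = peptide alone without receptor and 100% = receptor with peptide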
Smad3 inh – Smad3/FoxH1 peptide binding inhibitors, primary screen, biochemical, TR-FRET. 88,000 compounds, 0.29% hits. TR-FRET Smad3/Dy647-FoxH1 peptide binding, europium anti-His. inhibition, % at 25 µM;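 active = compounds that reduce the energy-transfer binding signal between the protein and its labelled peptide by more than half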;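 note: 0% = Smad3 plus labelled peptide maximal FRET and 100% = peptide-only background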
ERa coact inh – ERα–SRC-1 coactivator interaction inhibitors, primary screen, biochemical, TR-FRET, ERα LBD, estradiol-bound; TR-FRET ER-alpha LBD / SRC-1 peptide; 86,000 compounds, 1.7% hits; AID 629, 2007; inhibition, % at 25.6 µM; Estrogen receptor (Homo sapiens), P03372; in the data active = inhibition above about 50%;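 note: 0% = receptor plus peptide control and 100% = peptide only without receptor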
ERb coact inh – inhibitors of ERβ-SRC1 coactivator interaction, primary screen, biochemical, TR-FRET, ERβ LBD, SRC-1 peptide. Estrogen receptor beta (Homo sapiens), Q92731. TR-FRET ER-beta LBD / SRC1-Cy5 peptide binding; receptor agonist-loaded with 1 µM estradiol. inhibition, % at 25.6 µM. 86,000 compounds, 1.3% hits;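 active = compounds whose percent inhibition of the receptor-coactivator binding signal exceeds about 50% in the single-dose screen, limit read from the data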;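 note: 0% = receptor plus peptide wells without compound and 100% = peptide-only wells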
* = called active by the depositor; · = no result given; ! = not confirmed by another sample; [ ] = another dose, or the depositor's remark. Shown are actives, neighbours in structure and some others; about 3.3% of the full set was active somewhere.

SMILES	FAK blocker	ERa SRC1 pot	Smad3 inh	ERa coact inh	ERb coact inh
COC(=O)c1ccc(CSc2nnc(NC(=O)c3cc4c(s3)CCCC4)s2)cc1	-4	235*	-11	1	17
Cc1occc1-c1nnc(SCc2cc(=O)n3cc(Br)ccc3n2)n1C	-2	121	8	61*	53*
C[C@H](CCC(=O)O)[C@H]1CC[C@H]2[C@@H]3[C@@H](O)C[C@H]4C[C@@H](O)CC[C@]4(C)[C@H]3C[C@@H](O)[C@]12C	·	·	12	·	·
COC(=O)c1cc(C#N)c(NCc2ccccc2)nc1C	0	99	3	0	-4
CCS(=O)(=O)N1CCC(C(=O)NCCCN2CCCCCC2)CC1	4	920*[fluorescence artefact?]	10	-3	0
Cc1onc(-c2c(F)cccc2Cl)c1C(=O)OCC(=O)NCc1ccco1	2	79	11	52*	33
COC(=O)c1ccc(CSc2nc3c(c(=O)n2-c2ccc(C)cc2)SCC3)o1	·	336*[fluorescence artefact?]	4	21	27
CCOC(=O)c1c(C)oc2ccc(NS(=O)(=O)c3ccc4c5c(cccc35)C(=O)N4)cc12	10	52	8	67*[fluorescence artefact?]	65*[fluorescence artefact?]
O=C(O)c1[nH]c2c([N+](=O)[O-])cc([N+](=O)[O-])cc2c1C(=O)O	·	·	19	·	·
O=C(Nc1ccc(N2CCOCC2)cc1)Nc1ccc2nc(-c3ccco3)c(-c3ccco3)nc2c1	11	32	4	53*[fluorescence artefact?]	59*[fluorescence artefact?]
O=C(CSc1nnc(-c2ccccc2)o1)c1ccc2c(c1)OCCO2	-7	129	-12	-3	2
O=C(Cn1nnc(-c2ccccc2NC(=O)c2ccccc2F)n1)NCc1ccco1	-5	136	-3	29	14
O=C(Nc1cccc(-c2cn3cccnc3n2)c1)c1ccc2c(c1)OCO2	10	116	-9	60*	10
Cc1ccc(S(=O)(=O)N2CCN(C(=O)CSc3ncc(C(F)(F)F)cc3Cl)CC2)cc1	2	94	-22	69*	1
COc1cc2cc(C(c3nnnn3C3CCCC3)N3CCCCC3)c(=O)[nH]c2cc1OC (stereo not given)	0	119	11	-4	1
O=C(O)[C@@H](Cc1c[nH]c2ccccc12)C(=O)NO	·	·	5	·	·
CCC(=O)Oc1ccc(-c2cnc3ccccc3n2)cc1	8	·	·	·	·
c1ccc(-c2csc3nnc(SCc4ccc5c(c4)OCCO5)n23)cc1	1	·	·	·	·
c1ccc(CNc2nc3ccccc3n3cnnc23)cc1	-5	238*[fluorescence artefact?]	5	4	7
CCN(CC)S(=O)(=O)c1cccc(C(=O)Nc2nc3cc4c(cc3s2)OCCO4)c1	·	122	-4	2	-1
CCOC(=O)c1ccc(NC(=O)CSc2nnc(CNc3ccc(OC)cc3)n2C)cc1	1	93	13	52*	35
Cc1c(C(=O)OCc2ccccc2)[nH]c2c1C(=O)CC(c1ccco1)C2 (stereo not given)	·	89	2	55*	56*
O=C(O)C[C@H]1OCC=C2C[N+]3([O-])CC[C@@]45c6ccccc6N[C@@H]4[C@@H]1[C@@H]2C[C@H]53 (stereo not given in full)	·	·	1	·	·
O=C(O)NCC1CCCCC1 (tested in a mixture with another compound)	·	·	4	·	·
CCOC(=O)Cc1csc(NC(=O)CSc2nnc(Cc3csc(N)n3)n2C)n1	0	104	8	-6	-9
SMILES	FAK blocker	ERa SRC1 pot	Smad3 inh	ERa coact inh	ERb coact inh
N#C/C(=N\Nc1ccc(Cl)cc1)C(=O)c1ccccc1	-5	·	·	·	·
Cn1c(SCC(=O)NC2CCCCC2)nnc1-c1cc2cc(Cl)ccc2o1	1	429*[fluorescence artefact?]	-118	43	25
O=Cc1cn(-c2ccccc2)nc1-c1cc2c(ccc3ccccc32)oc1=O	9	230*[fluorescence artefact?]	4	52*	38
CCC(OC(=O)c1cccs1)C(=O)NCc1ccco1 (stereo not given)	-1	101	-6	0	-3
Clc1ccccc1C(Nc1ncccn1)Nc1ncccn1	·	·	8	·	·
CC1CCN(c2nc(-c3ccccc3O)nc3ccccc23)CC1	-2	471*[fluorescence artefact?]	4	39	46
O=C(Nc1ccc2nn(-c3ccccc3)nc2c1)c1ccc2c(c1)OCO2	10	181	-19	51*	36
Cc1ccc(-c2nnc(N3CCN(C(=O)CN4C(=O)c5ccccc5C4=O)CC3)c3ccccc23)cc1	-5	125	-11	58*	6
Cc1nc(SCC(=O)Nc2ccc(C)c(F)c2)c2oc3ccccc3c2n1	-82	840*[fluorescence artefact?]	17	-35	-38
Cn1c(=O)c2[nH]c(CCNC(=O)c3ccccc3)nc2n(C)c1=O	·	·	-1	·	·
Cc1nc2ccc3nc(NC(=O)c4ccco4)sc3c2s1	11	183	36	44	50*[fluorescence artefact?]
O=C(O)[C@@H](c1ccccc1)[C@@H](C(=O)O)c1ccccc1	·	·	4	·	·
Cc1cc(S(=O)(=O)N(Cc2ccc(F)cc2)CC2CCCO2)ccc1-n1cnnn1 (stereo not given)	-1	120	3	-1	63*
C=CCn1c(SCc2cc(=O)n3ccsc3n2)nc2sc(C)c(C)c2c1=O	·	72	-2	57*[fluorescence artefact?]	33
COc1ccc(-c2nnc3sc(COc4ccc(C)cc4)nn23)cc1	6	102	-1	12	-8
CCOc1ccc(NC(=O)c2oc3ccccc3c2NC(=O)C2CC2)cc1	·	115	9	-25	-27
C=CCNC(=O)C1CC(=O)N(c2ccc(Br)cc2)C1 (stereo not given)	-3	100	9	-4	95*[fluorescence artefact?]
O=C1c2ccccc2C(=O)C1c1ccc2ccccc2n1	·	217*[fluorescence artefact?]	33	52*[fluorescence artefact?]	34
CC1CCc2c(sc(NC(=O)c3ccc(Cn4cc([N+](=O)[O-])cn4)o3)c2C#N)C1 (stereo not given)	19	70	-3	61*	64*
O=C(Cn1cnc2sc(-c3ccccc3)cc2c1=O)NCc1ccco1	15	147	-7	66*[fluorescence artefact?]	46
CC(C)(C)C(=O)[C@H]([C@@H](c1ccccc1)N1CCOCC1)N1CCOCC1	·	·	-1	·	·
COc1cc2nncc(SCc3ccc(Cl)c(Cl)c3)c2cc1OC	·	·	-16	·	·
Cc1oc(-c2ccc(Cl)cc2)nc1CN1CCCC(C(=O)NCc2ccccn2)C1 (stereo not given)	-3	99	2	-4	2
CCOc1cc(N2CCOCC2)c(OCC)cc1NC(=O)COc1ncnc2ccccc12	1	93	3	-4	-5
Cc1nc2ccccc2c(=O)n1NC(=O)Cc1ccccc1	-3	92	9	-11	-12
SMILES	FAK blocker	ERa SRC1 pot	Smad3 inh	ERa coact inh	ERb coact inh
CCC1(C)NC(=O)N(CC(=O)Nc2sc3c(c2C(N)=O)CCC3)C1=O (stereo not given)	·	22	18	76*	83*[fluorescence artefact?]
Cc1cccc(NC(=O)c2sc3nc(-c4ccccc4)cn3c2C)n1	-2	144	6	-29	-14
CC(C)Cn1c(-c2cccs2)nc2ccccc21	1	85	7	-5	57*
O=c1[nH]c2cc3c(cc2cc1C(c1nnnn1C1CCCCC1)N1CCSCC1)OCCO3 (stereo not given)	1	254*[fluorescence artefact?]	44	21	35
Cc1cc(Br)ccc1NC(=O)CN1C(=O)C2C3CC(c4ccccc4)C(C3)C2C1=O (stereo not given)	-3	·	·	·	·
CCOC(=O)C1=c2/c(=C/c3ccccc3OC)c(N)c(C#N)n2C(=O)C(c2ccccc2OC)S1 (stereo not given)	-1	129	2	63*	52*
